Assay results as given in PubChem BioAssay.
Counter-ions that a name gives are not always drawn. Calls of active or inactive are those of the source.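 How the source made its calls: active means luciferase signal above three times the same-plate solvent-only control wells; inactive means the rest.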 Peptide text beside a SMILES is read from it. * marks the point of attachment. Tfa = O=C(C(F)(F)F)*

Target: Mitogen-activated protein kinase 7 (Homo sapiens) (UniProt Q13164)
Assay: Gal4-ERK5 driven luciferase induction – cell-based, HTS, primary screen (AID 1508626);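 further: luciferase driven by Gal4-ERK5 fusion binding five Gal4 sites before minimal TATA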
Conditions: HeLa Gal4-ERK5 transactivation, 18 h, at 5 µM, active compounds read high

Sequence of Mitogen-activated protein kinase 7 (Homo sapiens) (Q13164 whole entry, looked up, the tested form may be a part): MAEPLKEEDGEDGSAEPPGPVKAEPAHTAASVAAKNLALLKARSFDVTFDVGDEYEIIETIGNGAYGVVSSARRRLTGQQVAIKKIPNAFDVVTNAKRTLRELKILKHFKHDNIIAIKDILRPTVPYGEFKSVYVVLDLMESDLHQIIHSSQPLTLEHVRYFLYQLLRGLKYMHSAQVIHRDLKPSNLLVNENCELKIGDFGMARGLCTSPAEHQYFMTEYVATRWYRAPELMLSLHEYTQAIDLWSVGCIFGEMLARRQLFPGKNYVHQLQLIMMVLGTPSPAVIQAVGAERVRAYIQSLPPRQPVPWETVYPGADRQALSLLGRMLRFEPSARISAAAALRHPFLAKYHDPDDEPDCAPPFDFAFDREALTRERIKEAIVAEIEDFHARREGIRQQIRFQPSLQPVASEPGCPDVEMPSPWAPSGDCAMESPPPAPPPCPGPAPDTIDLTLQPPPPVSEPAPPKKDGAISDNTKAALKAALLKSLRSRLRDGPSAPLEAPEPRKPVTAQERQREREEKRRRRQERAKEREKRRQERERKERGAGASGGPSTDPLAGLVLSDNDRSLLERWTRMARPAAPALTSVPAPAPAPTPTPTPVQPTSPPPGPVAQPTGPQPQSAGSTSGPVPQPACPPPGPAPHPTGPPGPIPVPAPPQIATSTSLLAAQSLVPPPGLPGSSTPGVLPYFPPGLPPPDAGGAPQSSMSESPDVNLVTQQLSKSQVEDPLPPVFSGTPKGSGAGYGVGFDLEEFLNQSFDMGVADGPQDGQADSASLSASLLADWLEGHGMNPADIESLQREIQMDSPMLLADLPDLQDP

Row | Structure (SMILES) | luciferase signal
1 | Cc1cccc2c3c(ccc12)C1=C(C(=O)C3=O)[C@@H](C)CO1 | 156 AU (inactive)
2 | C=C1C(=O)C23C(O)C1CCC2C12COC3(O)C(O)C1C(C)(C)CCC2O (stereo not drawn) | 108 AU (inactive)
3 | N[C@@H](C=O)[C@@H](O[C@@H]1O[C@H](C(=O)O)[C@@H](O)[C@H](O)[C@H]1O)[C@@H](O)[C@H](O)CO | 20 AU (inactive)
4 | COc1ccc(-c2coc3cc(OC(C)=O)cc(OC(C)=O)c3c2=O)cc1 | 80 AU (inactive)
5 | CC(=O)O[C@H]1CC[C@@]2(C)C(=CC[C@H]3[C@@H]4CC[C@H]([C@H](C)CCCC(C)C)[C@@]4(C)CC[C@@H]32)C1 | 56 AU (inactive)
6 | CC(C)CCC[C@@H](C)C1CC[C@H]2[C@@H]3CCC4CC(=O)CC[C@]4(C)[C@H]3CC[C@]12C (stereo partly drawn) | 52 AU (inactive)
7 | O=c1c(O)c(-c2ccc(O)c(O)c2)oc2c(O[C@@H]3O[C@H](CO)[C@@H](O)[C@H](O)[C@H]3O)c(O)cc(O)c12 | 36 AU (inactive)
8 | CC[C@H](/C=C/[C@@H](C)[C@H]1CC[C@H]2[C@@H]3CCC4=CC(=O)CC[C@]4(C)[C@H]3CC[C@]12C)C(C)C | 56 AU (inactive)
9 | CC1(C)O[C@H]2[C@H](O)C[C@](O)(C(N)=O)C[C@H]2O1 | 20 AU (inactive)
10 | CC(C)C(NC(=O)C(Cc1ccc(O)cc1)NC(=O)C(NC(=O)C(F)(F)F)C(C)C)C(=O)O (stereo not drawn) (Tfa-Val-Tyr-Val-OH; configuration not given here) | 64 AU (inactive)
11 | COC(=O)C[C@H]1C(C)(C)C(=O)[C@@H]2CC3=C4CC(=O)O[C@@H](c5ccoc5)[C@]4(C)CC[C@@H]3[C@@]1(C)C2=O | 32 AU (inactive)
12 | CC(C)CCC[C@@H](C)[C@H]1CC[C@H]2[C@@H]3CC=C4CC(=O)CC[C@]4(C)[C@H]3CC[C@]12C | 20 AU (inactive)
13 | CO[C@H]1O[C@H](CO)C(O[C@@H]2OC(C(=O)O)[C@@H](O[C@H]3O[C@H](COS(=O)(=O)O)C(O[C@@H]4OC(C(=O)O)[C@@H](O[C@H]5O[C@H](CO)C(O[C@@H]6OC(C(=O)O)[C@@H](O[C@H]7O[C@H](COS(=O)(=O)O)C(O[C@@H]8OC(C(=O)O)=C[C@H](O)C8OS(=O)(=O)O)[C@H](O)[C@H]7NC(C)=O)[C@H](O)[C@H]6O)[C@H](O)[C@H]5NC(C)=O)[C@H](O)[C@H]4O)[C@H](O)[C@H]3NC(C)=O)[C@H](O)[C@H]2O)[C@H](O)[C@H]1NC(C)=O (stereo partly drawn) | 100 AU (inactive)
14 | Oc1ccc2c(c1)OC[C@]1(O)Cc3cc(O)c(O)cc3[C@H]21 | 28 AU (inactive)
15 | OC[C@H]1O[C@H]([S-])[C@H](O)[C@@H](O)[C@@H]1O.[Au+] | 68 AU (inactive)
16 | C[C@H](CCC(=O)O)[C@H]1CC[C@H]2[C@@H]3CC[C@@H]4C[C@H](O)CC[C@]4(C)[C@H]3C=C[C@]12C | 16 AU (inactive)
17 | CCC(=O)OCC(=O)[C@@]1(OC(=O)CC)[C@H](C)CC2C3C(Cl)CC4=CC(=O)C=C[C@]4(C)C3C(O)C[C@@]21C (stereo partly drawn) | 108 AU (inactive)
18 | CC(=O)OCC(=O)[C@@]1(O)CCC2C3CC[C@@H]4C[C@H](O)CC[C@]4(C)C3C(=O)C[C@@]21C (stereo partly drawn) | 112 AU (inactive)
19 | C/C1=C\CC(C)(C)/C=C/CC2(C)OC2CC1 (stereo not drawn) | 64 AU (inactive)
20 | CC(=O)OCC(=O)[C@H]1CC[C@H]2[C@@H]3CC=C4C[C@@H](O)CC[C@]4(C)[C@H]3CC[C@]12C | 256 AU (active)
21 | CC(C)=CCC/C(C)=C/CC/C(C)=C/CC/C(C)=C/CO | 0 AU (inactive)
22 | CC1CCC2(OC1)OC1CC3C4CCC5C[C@@H](O)CCC5(C)C4=CCC3(C)C1C2C (stereo partly drawn) | 644 AU (active)
23 | CC(C)CCC[C@@H](C)[C@H]1CC[C@H]2[C@@H]3CC(=O)[C@H]4C[C@@H](O)CC[C@]4(C)[C@H]3CC[C@]12C | 216 AU (active)
24 | C=C1CC[C@@]2(OC1)O[C@H]1C[C@H]3[C@@H]4CC=C5C[C@@H](O)C[C@@H](O)[C@]5(C)[C@H]4CC[C@]3(C)[C@H]1[C@@H]2C | 84 AU (inactive)
25 | CC1(C)C[C@@H]2/C(CO)=C\C=C/[C@@](C)(O)CC[C@]21O | 64 AU (inactive)
26 | CC[C@H](C)[C@H](N)C(=O)N1CCC[C@H]1C(=O)N[C@H](C(=O)O)[C@@H](C)CC | 120 AU (inactive)
27 | NCCC(=O)c1ccccc1N | 88 AU (inactive)
28 | O=c1c2cc(O)c(O)cc2oc2cc(O)c([C@@H]3O[C@H](CO)[C@@H](O)[C@H](O)[C@H]3O)c(O)c12 | 48 AU (inactive)
